In all, about 5,500 compounds went through this assay and about 2,000 (36%) were called active. Another 18% or so got no clear call; they are omitted. Cut-off read from the data, not from the text of the source: active = normalized growth mostly below about 0.91 (no sharp cut-off); inconclusive = no clear call, values can overlap the other calls; inactive = mostly above about 0.92. This is one part of the list.
Experiment: chemical genetic growth profiling, strain panel (AID 1159580);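 note: tested at 20 µM; growth read once vehicle control cultures reached saturation at 30 °C; 1 = growth at the plate median or of vehicle wells; lower values mean less growth of the strain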
Details: S. cerevisiae deletion strains, growth OD
[1] = locus YDL101C, strain DUN1, hits give low values
[2] = locus YHR030C, strain SLT2, hits give low values
[3] = locus YHR079C, strain IRE1, hits give low values
[4] = locus YJL095W, strain BCK1, hits give low values
[5] = locus YJR066W, strain TOR1, hits give low values
[6] = locus YLR113W, strain HOG1, hits give low values
[7] = locus YNL183C, strain NPR1, hits give low values
[8] = locus YOR231W, strain MKK1, hits give low values
[9] = locus YPL256C, strain CLN2, hits give low values

Measured: normalized growth

O=C(Nc1ccccc1C(=O)O)OCC1c2ccccc2-c2ccccc21
active: [2] 0.366 | locus YHR082C, strain KSP1, hits give low values 0.591 | locus YKL048C, strain ELM1, hits give low values 0.799 | [6] 0.8 | locus YOR061W, strain CKA2, hits give low values 0.553 | [9] 0.808
inactive: locus YAR019C, strain CDC15, hits give low values 0.993 | locus YBL105C, strain PKC1, hits give low values 0.989 | locus YBR135W, strain CKS1, hits give low values 0.978 | locus YBR136W, strain MEC1, hits give low values 0.987 | locus YBR160W, strain CDC28, hits give low values 0.981 | locus YDL017W, strain CDC7, hits give low values 0.986 | locus YDL028C, strain MPS1, hits give low values 0.987 | [1] 0.988 | locus YDL108W, strain KIN28, hits give low values 0.984 | locus YDL132W, strain cdc53, hits give low values 0.985 | locus YDL214C, strain PRR2, hits give low values 0.884 | locus YDR052C, strain DBF4, hits give low values 0.983 | locus YDR054C, strain cdc34, hits give low values 0.99 | locus YDR226W, strain ADK1, hits give low values 0.982 | locus YDR477W, strain SNF1, hits give low values 0.859 | locus YER123W, strain YCK3, hits give low values 0.839 | locus YER133W, strain GLC7, hits give low values 0.901 | locus YFL009W, strain cdc4, hits give low values 0.986 | locus YFL029C, strain CAK1, hits give low values 0.992 | locus YFR003C, strain YPI1, hits give low values 0.985 | locus YFR019W, strain FAB1, hits give low values 0.803 | locus YFR028C, strain CDC14, hits give low values 0.979 | locus YGR040W, strain KSS1, hits give low values 0.857 | locus YGR052W, strain FMP48, hits give low values 0.701 | locus YGR092W, strain DBF2, hits give low values 0.683 | [3] 0.793 | locus YHR205W, strain SCH9, hits give low values 0.746 | locus YIL147C, strain SLN1, hits give low values 0.986 | [4] 0.665 | locus YJL128C, strain PBS2, hits give low values 0.927 | locus YJL157C, strain FAR1, hits give low values 0.893 | locus YJR016C, strain ILV3, hits give low values 0.99 | locus YJR066W, strain TOR1 (second series), hits give low values 0.826 | [5] 0.709 | locus YKL067W, strain YNK1, hits give low values 0.866 | locus YKL101W, strain HSL1, hits give low values 0.72 | locus YKL193C, strain SDS22, hits give low values 0.987 | locus YKL203C, strain TOR2, hits give low values 0.883 | locus YLR133W, strain CKI1, hits give low values 0.78 | locus YLR403W, strain SFP1, hits give low values 0.795 | locus YML070W, strain DAK1, hits give low values 0.842 | locus YMR001C, strain CDC5, hits give low values 0.986 | locus YMR205C, strain PFK2 (second series), hits give low values 0.853 | locus YMR277W, strain FCP1, hits give low values 0.989 | locus YNL006W, strain LST8, hits give low values 0.978 | locus YNL020C, strain ARK1, hits give low values 0.728 | locus YNL161W, strain CBK1, hits give low values 0.983 | [7] 0.742 | locus YNL207W, strain RIO2, hits give low values 0.992 | locus YNL222W, strain SSU72, hits give low values 0.985 | locus YNL307C, strain MCK1 (second series), hits give low values 0.703 | locus YOL078W, strain AVO1, hits give low values 0.977 | locus YOL136C, strain PFK27, hits give low values 0.805 | locus YOR119C, strain RIO1, hits give low values 0.927 | [8] 0.818 | locus YOR329C, strain SCD5, hits give low values 0.993 | locus YPL031C, strain PHO85, hits give low values 0.827 | locus YPL153C, strain RAD53, hits give low values 0.855 | locus YPL204W, strain HRR25, hits give low values 0.797 | locus YPL209C, strain IPL1, hits give low values 0.984 | locus YPR025C, strain CCL1, hits give low values 0.991 | locus YPR106W, strain ISR1, hits give low values 0.977 | locus YPR111W, strain DBF20, hits give low values 0.96 | strain NNK1, hits give low values 0.987 | strain TSCII, hits give low values 0.99

CC(C)C[C@@H](NC(=O)OCC1c2ccccc2-c2ccccc21)C(=O)O
inactive: locus YAL021C, strain ccr4, hits give low values 0.988 | locus YAL026C, strain drs2, hits give low values 0.982 | locus YAL030W, strain snc1, hits give low values 0.991 | locus YBL061C, strain skt5, hits give low values 1.01 | locus YBR009C, strain hhf1, hits give low values 1.01 | locus YBR023C, strain chs3, hits give low values 1 | locus YBR171W, strain sec66, hits give low values 1 | locus YBR231C, strain swc5, hits give low values 1.01 | locus YBR279W, strain paf1, hits give low values 0.998 | locus YCL011C, strain gbp2, hits give low values 0.993 | locus YCL016C, strain dcc1, hits give low values 0.983 | locus YCL061C, strain MRC1, hits give low values 1 | locus YCL069W, strain vba3, hits give low values 0.995 | locus YCR088W, strain abp1, hits give low values 0.992 | locus YDL005C, strain med2, hits give low values 0.986 | locus YDL040C, strain nat1, hits give low values 0.985 | locus YDR001C, strain nth1, hits give low values 0.977 | locus YDR069C, strain doa4, hits give low values 0.993 | locus YDR137W, strain rgp1, hits give low values 0.962 | locus YDR159W, strain sac3, hits give low values 1.04 | locus YDR195W, strain ref2 0.945 | locus YDR297W, strain sur2, hits give low values 1 | locus YDR334W, strain swr1, hits give low values 0.988 | locus YDR335W, strain msn5, hits give low values 0.991 | locus YDR392W, strain spt3, hits give low values 0.955 | locus YEL003W, strain gim4, hits give low values 0.999 | locus YEL037C, strain rad23, hits give low values 0.998 | locus YEL061C, strain CIN8 (second series), hits give low values 0.997 | locus YER015W, strain faa2, hits give low values 0.997 | locus YER016W, strain bim1, hits give low values 0.993 | locus YER111C, strain swi4, hits give low values 1 | locus YER155C, strain BEM2 (second series), hits give low values 1.02 | locus YFR010W, strain ubp6, hits give low values 0.991 | locus YGL167C, strain pmr1, hits give low values 0.999 | locus YGL173C, strain kem1, hits give low values 1 | locus YGL227W, strain vid30, hits give low values 0.996 | locus YGL240W, strain doc1, hits give low values 1.01 | locus YGL253W, strain hxk2, hits give low values 1 | locus YHR013C, strain ard1, hits give low values 0.998 | locus YHR027C, strain rpn1, hits give low values 0.984 | [2] 0.966 | [3] 0.976 | locus YHR142W, strain chs7, hits give low values 0.996 | locus YJL092W, strain hpr5, hits give low values 1 | locus YJL095W, strain BCK1 (second series), hits give low values 0.999 | [4] 0.98 | locus YJL115W, strain asf1, hits give low values 0.979 | locus YJL129C, strain trk1, hits give low values 1 | locus YJL154C, strain vps35, hits give low values 0.986 | locus YJL164C, strain tpk1, hits give low values 0.971 | locus YJL166W, strain qcr8, hits give low values 1 | locus YJL187C, strain SWE1, hits give low values 0.996 | [5] 0.89 | locus YKL160W, strain elf1, hits give low values 0.99 | locus YKR026C, strain gcn3, hits give low values 1 | locus YKR091W, strain srl3, hits give low values 0.981 | locus YLL001W, strain dnm1, hits give low values 0.974 | locus YLL026W, hits give low values 0.992 | locus YLL041C, strain sdh2, hits give low values 1 | locus YLR027C, strain aat2, hits give low values 1 | [6] 0.888 | locus YLR221C, strain rsa3, hits give low values 1.03 | locus YLR258W, strain gsy2, hits give low values 1 | locus YLR262C, strain YPT6 (second series), hits give low values 0.949 | locus YLR320W, strain mms22, hits give low values 1.02 | locus YLR342W, strain FKS1, hits give low values 0.99 | locus YLR357W, strain rsc2, hits give low values 0.97 | locus YLR370C, strain arc18, hits give low values 1.01 | locus YLR384C, strain iki3, hits give low values 0.991 | locus YML120C, strain ndi1, hits give low values 0.994 | locus YMR058W, strain fet3, hits give low values 0.991 | locus YMR125W, strain sto1, hits give low values 0.965 | locus YMR129W, hits give low values 0.998 | locus YMR205C, strain PFK2, hits give low values 0.973 | locus YMR231W, strain pep5, hits give low values 0.971 | locus YNL071W, strain lat1, hits give low values 0.995 | [7] 0.888 | locus YNL209W, strain ssb2, hits give low values 0.997 | locus YNL248C, strain rpa49, hits give low values 0.978 | locus YNL322C, strain KRE1 (second series), hits give low values 1 | locus YNR049C, strain mso1, hits give low values 0.998 | locus YOR001W, strain rrp6, hits give low values 1.01 | locus YOR070C, strain gyp1, hits give low values 0.991 | locus YOR080W, strain dia2, hits give low values 1.01 | locus YOR083W, strain WHI5, hits give low values 0.986 | locus YOR106W, strain vam3, hits give low values 0.963 | [8] 0.949 | locus YOR265W, strain rbl2, hits give low values 1 | locus YOR270C, strain vph1, hits give low values 0.954 | locus YOR290C, strain snf2, hits give low values 0.956 | locus YPL051W, strain arl3, hits give low values 1.01 | locus YPL078C, strain atp4, hits give low values 0.979 | locus YPL106C, strain sse1, hits give low values 1.02 | locus YPL240C, strain hsp82, hits give low values 1.01 | [9] 0.945

O=C(NCCCCO)OCC1c2ccccc2-c2ccccc21
inactive: locus YAL013W, strain DEP1, hits give low values 1 | locus YBR229C, strain ROT2, hits give low values 0.997 | [1] 1 | locus YDR150W, strain NUM1, hits give low values 0.986 | locus YEL061C, strain CIN8, hits give low values 0.985 | locus YGR078C, strain PAC10, hits give low values 0.991 | locus YGR229C, strain SMI1, hits give low values 0.987 | [2] 0.867 | locus YHR087W, strain rtc3, hits give low values 0.987 | locus YJR043C, strain POL32, hits give low values 0.989 | locus YJR075W, strain HOC1, hits give low values 1.01 | locus YLR039C, strain RIC1, hits give low values 1.02 | locus YLR058C, strain SHM2 (second series), hits give low values 0.98 | locus YLR085C, strain ARP6, hits give low values 0.886 | locus YLR262C, strain YPT6, hits give low values 1.02 | locus YML094W, strain GIM5, hits give low values 0.955 | locus YMR219W, strain ESC1, hits give low values 0.995 | locus YMR263W, strain SAP30, hits give low values 0.959 | locus YMR307W, strain GAS1, hits give low values 0.812 | locus YNL153C, strain GIM3, hits give low values 0.983 | locus YNL298W, strain CLA4 (second series), hits give low values 0.929 | locus YNL322C, strain KRE1, hits give low values 1 | locus YNR030W, strain Alg12, hits give low values 0.963 | locus YPL055C, strain LGE1, hits give low values 0.953 | locus YPL241C, strain CIN2, hits give low values 0.937 | locus YPR135W, strain CTF4, hits give low values 0.959

Source: PubChem BioAssay AID1159580 (chemical genetic matrix, 2015)
